# Screening results: PubChem, National Center for Advancing Translational Sciences (NCATS)
# SARS PLP yeast: SARS-CoV PLP inhibition in yeast | S. cerevisiae expressing SARS-CoV PLpro, growth rescue | Potency, µM (series often up to 32.9 µM), without a hit: at the top dose activity, positive = growth rescue, usual class: activators | actives 0.19% (n = 330,000); calls by dose curve; note: 0% is about no effect; nearly all actives have a fitted effect of over 55% in size
# RE007 growth inh: less growth of the S. pombe RE007 Vpr strain | actives 0.21% (n = 360,000) | Potency, µM (doses to about 92.2 µM), for inactives: at the highest dose activity change, negative = less growth, usual class: inhibitors | AID 651644 | S. pombe RE007 Vpr strain, BacTiter-Glo ATP luminescence, 24 h; active = well fitted falling curve with a large enough effect; inconclusive = small, poorly fitted or top-dose-only effect; inactive = no such curve, though single readings can be large or run the other way; note: % is set by controls: 0 for no effect and ±100 for the full control effect; nearly all actives have a fitted effect of over 50% in size
#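 Fission yeast RE007 carrying one integrated HIV-1 vpr copy, seeded at OD 0.01 in PMG+AL medium with 23 nL pinned compound. Grown 24 h at 30 degrees; viability read by BacTiter-Glo luminescence after 5 min.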
# AmpC inh no detg: inhibitors of E. coli AmpC beta-lactamase without detergent; P00811; actives 0.52% (n = 330,000); Potency, µM (doses to about 57.1 µM), for inactives: at the highest dose activity change, negative = inhibition, usual class: inhibitors; AID 485341; AmpC nitrocefin hydrolysis, absorbance 480 nm, 0.0001% Triton;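 note: plate controls were no compound for no effect and no enzyme for full effect; nearly all actives have a fitted effect of over 20% in size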
# Target sequence (P00811 whole entry, looked up): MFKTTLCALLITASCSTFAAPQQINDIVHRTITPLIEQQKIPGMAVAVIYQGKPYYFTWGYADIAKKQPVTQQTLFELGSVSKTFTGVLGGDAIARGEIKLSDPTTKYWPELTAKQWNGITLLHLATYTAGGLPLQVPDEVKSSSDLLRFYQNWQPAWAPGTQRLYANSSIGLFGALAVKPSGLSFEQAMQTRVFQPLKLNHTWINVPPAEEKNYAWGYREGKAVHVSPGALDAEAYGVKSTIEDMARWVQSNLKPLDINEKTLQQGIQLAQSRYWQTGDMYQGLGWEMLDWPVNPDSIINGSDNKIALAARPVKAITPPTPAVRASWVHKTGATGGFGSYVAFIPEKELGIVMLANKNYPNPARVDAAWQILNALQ
#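 20 mM phosphate pH 7.0 + 0.01% (detergent screen) or 0.0001% Triton X-100; 5.3 nM AmpC reagent; cpd preinc 15 min RT; nitrocefin (800 uM stock) to start; A480 q20 s × 4 min; Activity was normalised to no-enzyme and no-compound control wells.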
# Tb PYK inh: blocks Trypanosoma brucei pyruvate kinase. actives 0.12% (n = 410,000). TbPYK enzyme, Kinase-Glo Plus ATP luminescence, 45 min. AID 624173. Q57TT1. Potency, µM (highest dose often 76.8 µM), for inactives: at the highest dose activity, negative = inhibition, hits mostly inhibitors; note: % is set by controls: 0 for no effect and ±100 for the full control effect; nearly all actives have a fitted effect of over 50% in size
#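 TbPYK + substrate in 50 mM TEA pH 7.2, 100 mM KCl, 10 mM MgCl2, 0.05% BSA, 0.01% Tween-20; cpd pinned; ADP 130 uM final; 45 min RT; Kinase-Glo Plus 10 min; luminescence endpoint.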
# Sm TGR inh: blocks Schistosoma mansoni thioredoxin glutathione reductase | Potency, µM (doses to about 114 µM), inactives show top-dose activity change, negative = inhibition, most hits filed as inhibitors | AID 485364 | actives 3% (n = 360,000) | purified TGR, DTNB reduction, TNB absorbance 405 nm | Q962Y6; note: % is set by controls: 0 for no effect and ±100 for the full control effect; nearly all actives have a fitted effect of over 60% in size
#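 TGR 20 nM + NADPH 100 uM (dispensed conc.), cpd preinc 15 min RT; start with NADPH (500 uM addition) then DTNB (15 mM addition). Kinetic TNB absorbance, 405 nm filter. Four-parameter Hill fit across titration.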
# AmpC detergent: AmpC beta-lactamase inhibition with detergent present. P00811. AmpC hydrolysis of nitrocefin, absorbance 480 nm, 0.01% Triton. Potency, µM (top dose mostly 114 µM), for inactives: at the top dose activity change, negative = inhibition, hits mostly inhibitors. actives 0.041% (n = 370,000);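 note: 0% = no-compound wells and -100% = no-enzyme wells; nearly all actives have a fitted effect of over 25% in size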
#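 AmpC (5.3 nM in the dispensed reagent) in 20 mM phosphate pH 7.0 with 0.01% (detergent screen) or 0.0001% Triton X-100 was preincubated with compounds for 15 min at room temperature. Nitrocefin was then added from an 800 uM solution, and hydrolysis was followed at 480 nm.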
# Active calls of the source: *; u = inconclusive; x = not tested or not shown; ! = a repeat was not active; [ ] = dose if it differs, or a comment. Hits are enriched below; roughly 3.3% of the tested compounds scored in any of these assays. Unless noted, calls come from the whole dose curve; as a rule, active = well fitted curve in the direction sought with a large enough effect; inconclusive = small, poorly fitted or top-dose-only effect, or another doubt; inactive = no such curve, though single readings can be large; an effect the other way counts as inactive or inconclusive. Potency is the fitted concentration of half-maximal effect.
SMILES,SARS PLP yeast,RE007 growth inh,AmpC inh no detg,Tb PYK inh,Sm TGR inh,AmpC detergent
COCCn1c(C)cc(O)c(C(=O)Nc2cccc(Cl)c2)c1=O,19.1%,-4.1%,-8.8%,6.5%,3.7%,-3.2%
CCCCN1CC(c2nc3ccccc3n2CCCCOc2ccc(C)c(C)c2)CC1=O (stereo not given),x,x,x,0.1%,1.1%,16.8%
Cc1ccc(C)c(S(=O)(=O)Nc2ccccc2C(=O)Nc2ccc(S(=O)(=O)Nc3ncccn3)cc2)c1,-8.3%,-2.6%,15.8µM*,-13.5%,-17.7%,-11.4%
CCOc1ccc(C2CC(c3ccccc3C)n3nc(N)nc3N2)cc1 (stereo not given),8.7%,-7.0%,31.6µM*,-26.9%,7.7%,-3.7%
Cc1cc(NS(=O)(=O)c2ccc(NC(=S)NC(=O)c3ccccc3)cc2)no1,7.3%,-11.5%,-30.2%,-3.2%,50.1µM*,-7.1%
CN1CCc2c(sc3c2C(=O)NC(c2cccs2)N3)C1 (stereo not given),-10.3%,-22.0%,-11.7%,0.7%,-21.1%,-12.1%
COc1cc(-c2ccc(Nc3ccccc3C(=O)O)c(OC)c2)ccc1Nc1ccccc1C(=O)O,4.3%,-19.6%,-57.1%,2.2%,44.7µM*,1.6%
CCOC(=O)c1sc2cccc(F)c2c1S(=O)(=O)NCc1ccccc1Cl,x,x,x,0.0%,6.4%,24.2%
COc1ccc(S(=O)(=O)Nc2cc(Sc3ncn[nH]3)c(O)c3ccccc23)cc1,-46.2%,31.6µM*,-27.6%,x,0.501µM*,-5.3%
O=C(O)c1ccc(S(=O)(=O)N[C@H](Cc2ccc([N+](=O)[O-])cc2)C(=O)O)cc1,2.24µM*,x,-14.4%,x,1.6%,-11.1%
CC(Cl)C(=O)NNc1cccc(Cl)n1 (stereo not given),2.1%,16.6%,-6.1%,-12.4%,12.6µM*,1.1%
N#CC1=C(N)C(C#N)(C#N)[C@H](c2ccoc2)[C@H]2CN(Cc3ccccc3)CC=C12,-1.0%,-25.0%,-40.4%,-0.6%,u,-8.9%
COc1ccc(Cl)cc1NC(=O)c1cc2c(=O)n3ccccc3nc2s1,x,x,x,-2.1%,7.2%,16.4%
CN(C)S(=O)(=O)c1cccc(NC(=S)Nc2cccc3cnccc23)c1,-1.1%,-22.2%,-27.0%,-23.2%,10µM*,-7.0%
Cc1noc(NS(=O)(=O)c2ccc(NC(=O)c3ccc(Br)cc3)cc2)c1C,x,x,x,1.1%,-10.9%,-3.0%
CCOCCCNC(=O)c1ccc2c(=O)n(CCc3ccccc3)c(=O)[nH]c2c1,x,x,x,-1.9%,5.9%,3.8%
COc1ccc(NC(=S)Nc2cccc(S(=O)(=O)N3CCCCC3)c2)cc1,-0.2%,2.9%,-39.5%,-5.5%,35.5µM*,-10.9%
CCOC(=O)C1CCN(Cc2nc3ccc([N+](=O)[O-])cc3c(=O)n2-c2ccc(OC)cc2OC)CC1,1.4%,2.1%,-10.5%,-3.3%,31.6µM*,2.4%
Cc1ccc(C(=O)O)cc1NC(=S)NC(=O)c1ccc([N+](=O)[O-])c(C)c1,0.4%,1.4%,-16.4%,1.2%,20µM*,-1.8%
O=S(=O)(/C(=C/c1ccc(C(F)(F)F)cc1)c1nc2ccccc2[nH]1)c1ccccc1,-27.1%,-10.4%,-47.5%,-11.0%,17.8µM*,-9.0%
O=C(c1ccc(CNS(=O)(=O)c2ccccc2)cc1)N1CCC2(CC1)OCCO2,4.3%,7.8%,7.9%,5.5%,39.8µM*,0.5%
COc1cccc(-c2ccc3ncnc(NCc4cccc(C)c4)c3c2)c1,u,x,-8.7%,6.7%,10.7%,u
CS(=O)(=O)N1CCN(c2ccc(NC(=S)NC(=O)c3cccs3)cc2)CC1,1.3%,6.8%,-2.0%,-4.9%,-12.5%,3.4%
O=C(NC(=S)Nc1ccccc1[N+](=O)[O-])c1ccco1,-0.3%,-20.4%,-13.7%,7.1%,50.1µM*,u
Cc1ccc(NC(=O)N/C=C/c2ccco2)cc1C,4.0%,-9.4%,-46.1%,0.7%,u,3.4%
SMILES,SARS PLP yeast,RE007 growth inh,AmpC inh no detg,Tb PYK inh,Sm TGR inh,AmpC detergent
CN(C)S(=O)(=O)c1cc(NC(=O)CN2CCN(c3ccc(O)cc3)CC2)ccc1Cl,1.3%,2.2%,0.6%,-7.6%,79.4µM*,-14.9%
COC(=O)c1ccc(-c2noc(CN(C)CCC3CCCCO3)n2)cc1 (stereo not given),-7.0%,-3.3%,-48.8%,3.2%,0.1µM*,u
Cc1cc(NC(=O)CSc2ncc(C(=O)Nc3ccc(C)c(C)c3)c(=O)n2C)no1,x,x,x,-3.5%,6.9%,1.6%
Cc1cc(C)n(CCCO)c(=O)c1C#N,-0.5%,7.5%,-13.9%,-6.7%,1.5%,u
O=C(CSc1nnc(Cc2cccs2)n1Cc1ccco1)Nc1ccc(Cl)cc1Cl,-2.2%,-7.1%,-29.7%,-3.1%,u,u
O=C1NC(=S)NC(=O)C1=Cc1ccc2c(c1)CCN2CCCCl,4.6%,-9.7%,-40.7%,u,14.1µM*,u
COc1ccc(NC(=O)C2CCCCN2S(=O)(=O)c2ccc(F)cc2)cc1 (stereo not given),-12.7%,-12.7%,3.16µM*,2.2%,6.3%,12.5%
Cn1c(SCC(=O)N/N=C/C=C\c2ccco2)nc2ccccc21,0.6%,-16.3%,-8.8%,-21.9%,22.4µM*,-2.1%
CCOC(=O)c1cc2sccc2n1CC(=O)N1CCCc2ccccc21,-8.0%,3.1%,-2.5%,2.7%,-20.7%,u
CC(NC(=S)Nc1ccccc1OC(F)F)C(C)(C)C (stereo not given),11.2µM*,-6.6%,-13.2%,-0.6%,-1.7%,5.9%
O=S(=O)(Nc1cc(Sc2cccc3cccnc23)c(O)c2ccccc12)c1ccc(F)cc1,-6.0%,u,-45.5%,u,3.55µM*,-5.5%
CCOc1ccccc1CNC(=O)C1CCN(c2nn3cc(-c4ccc(F)cc4)nc3s2)CC1,x,x,x,-6.1%[15.4 µM],-8.6%,1.1%
COc1ccc(NC(=O)CN2CCN(Cc3ccccc3Cl)S2(=O)=O)cc1Cl,x,x,x,6.0%,-0.7%,7.7%
COc1ccc(N2CCN(C(=O)c3cc4c(=O)n(Cc5cccs5)ccc4nc3C)CC2)cc1,x,x,x,2.1%,-7.0%,u
CC(C)(C)NNC(=S)Nc1ccc(S(=O)(=O)N2CCOCC2)cc1,0.3%,-0.8%,-34.9%,0.8%,u,-5.3%
Cc1ccc(-c2nc3cc(NC(=O)c4cc(Br)ccc4Cl)ccc3o2)cc1,x,x,x,3.1%,0.9%,-7.4%
